The campaign covered roughly 1,900 compounds. About 250 (13%) were called active. About 4% were inconclusive and are not listed.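 The calls were made as follows: active = fitted curve reaches 40% rescue activity at or below the top valid dose, in every test run; inconclusive = test runs disagree, some active and some inactive; inactive = every run misses the threshold or moves the wrong way.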 The list is a sample of the results. Measured potencies and affinities stand elsewhere.

The assay can be described thus: rescue of simvastatin-induced ATP loss – cell-based, C2C12 myotubes, ATP luminescence, cherry pick, dose response (AID 624405).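 Also: myotubes are challenged with simvastatin at 10 µM to lower ATP.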 The following applies: 48 h, scaled: DMSO wells 0, geranylgeraniol wells 100; series mostly up to 19.5 µM.
Turning to `Cc1ccc(-c2nc(CS(=O)CC(=O)NC3CCCCC3)c(C)o2)cc1` (configuration not stated), the compound was classed as inactive.
The entry for `C[C@@H]1CN([C@@H](C)CO)C(=O)Cc2cc(NS(=O)(=O)c3ccc(Cl)cc3)ccc2O[C@H]1CN(C)Cc1ccc2c(c1)OCO2` is “inactive”; for `C[C@@H]1CN([C@H](C)CO)C(=O)Cc2cc(NS(=O)(=O)c3ccc(F)cc3)ccc2O[C@H]1CN(C)Cc1ccc2c(c1)OCO2` it is “inactive”.
Under `C[C@@H]1CN([C@H](C)CO)C(=O)c2cc(NC(=O)CCC(F)(F)F)ccc2O[C@@H](C)CCCCO[C@@H]1CN(C)Cc1ccc(C(F)(F)F)cc1` stands “inactive”.
The entry for `COc1ccc(OC)c(C(c2nnnn2Cc2ccccc2)N2CCN(C3CCCCC3)CC2)c1` (configuration not stated) is “inactive”; for `COc1ccc(Cn2nnnc2C(c2ccccc2OC)N2CCC(C(N)=O)CC2)cc1` (configuration not stated) it is “inactive”.
On to `Cc1cnc(-c2nnc(N(C)C(=O)c3cccnc3)s2)cn1`, for which the outcome was inactive.
Turning to `C[C@@H]1CN([C@H](C)CO)C(=O)c2cccc(NS(=O)(=O)c3cccs3)c2O[C@@H]1CN(C)S(=O)(=O)c1ccccc1`, the compound was called inactive.
Turning to `COc1cccc(NC(=O)c2cccc(OC)c2OC)c1`, the compound was classed as inactive.
The entry for `CN1C(=O)c2cc(NC(=O)Cc3cccs3)ccc2OC[C@H]2O[C@@H](CC(=O)NCc3ccc(-c4ccccc4)cc3)CC[C@H]21` is “inactive”; for `CCOC(=O)N1CCN(C(=O)CSCC(=O)Nc2nc(-c3ccc4c(c3)OCO4)cs2)CC1` it is “inactive”.
Under `O=C(CSc1ccc2c(c1)OCCO2)Nc1ccc(Br)cc1` stands “inactive”; under `CC(Oc1ccc(Cl)cc1Cl)C(=O)N(Cc1ccco1)C1CCS(=O)(=O)C1` (configuration not stated), “inactive”; under `O=C(C[C@H]1CC[C@H]2[C@@H](COC[C@@H](O)CN2C(=O)c2cc(Cl)cc(Cl)c2)O1)N1CCc2ccccc2C1`, “inactive”.
Under `CS(=O)(=O)N(CCc1ccccc1)CC(=O)N1CCc2ccccc2C1` stands “inactive”; under `Cc1cc(C)c2cc(CN(Cc3ccco3)C(=O)NCc3ccccc3)c(=O)[nH]c2c1`, “inactive”; under `COc1ccc(NC(=O)Cn2ccc(C(F)(F)F)n2)cc1S(=O)(=O)N1CCOCC1`, “inactive”.
For `C[C@@H]1CCCCO[C@H](CN(C)S(=O)(=O)c2ccc(Cl)cc2)[C@@H](C)CN([C@H](C)CO)C(=O)c2cc(NS(C)(=O)=O)ccc2O1`, the compound was classed as inactive.
Under `CCOC(=O)c1c(C)oc2ccc(OCC(=O)C(C)(C)C)cc12` stands “inactive”.
Under `COc1ccc(C)cc1NC(=O)C1CCCN1C(=O)OCc1ccccc1` (configuration not stated) stands “inactive”; under `CC(=O)c1cccc(NC(=O)N2CCCC2C(=O)Nc2cc(C)ccc2C)c1` (configuration not stated), “inactive”; under `O=C(Nc1ccccc1Cl)N1C[C@H]2[C@@H](c3ccccc31)[C@H](CO)N2Cc1ccccc1`, “inactive”.
Under `C[C@H]1CN([C@@H](C)CO)C(=O)Cc2cc(NC(=O)Nc3ccc(C(F)(F)F)cc3)ccc2O[C@H]1CN(C)Cc1ccc(Oc2ccccc2)cc1` stands “inactive”; under `C[C@@H]1CCCCO[C@@H](CN(C)Cc2ccc(Cl)c(Cl)c2)[C@@H](C)CN([C@@H](C)CO)C(=O)c2cc(NC(=O)NC3CCCCC3)ccc2O1`, “inactive”.
Consider `Cc1sc2nc(CN(C(=O)c3cccs3)C3CCCC3)[nH]c(=O)c2c1C`, for which the compound was called inactive.
Consider `C[C@@H]1CN([C@@H](C)CO)C(=O)Cc2cc(NC(=O)Cc3cn(C)c4ccccc34)ccc2O[C@H]1CN(C)Cc1ccc(Cl)c(Cl)c1`, for which the compound was called inactive.
`O=C(CSc1ncn(-c2ccccc2)n1)Nc1ccc2c(c1)OCCO2`: the outcome was inactive.
The entry for `Cc1ccc(CSc2nnc3nc(C)cc(C)n23)cc1` is “inactive”; for `CCOC(=O)Nc1c(C(=O)OC)[nH]c2cc(OC)ccc12` it is “inactive”.
The entry for `CC(C)CCNc1ncnc2c1cnn2Cc1ccccc1Cl` is “inactive”; for `Cc1cccc(S(=O)(=O)N(C)C[C@H]2OCc3ccccc3-c3c(n(C)c4ccccc34)C(=O)N([C@@H](C)CO)C[C@H]2C)c1` it is “inactive”.
For the compound `Cc1ccccc1S(=O)(=O)N(C)C[C@H]1OCc2ccccc2-c2c(n(C)c3ccccc23)C(=O)N([C@H](C)CO)C[C@H]1C`, the outcome was inactive.
Under `C[C@H](CO)N1C[C@H](C)[C@@H](CN(C)S(=O)(=O)c2ccccc2)OCCCC[C@H](C)Oc2ccc(N(C)C)cc2C1=O` stands “inactive”; under `C[C@@H]1CN([C@@H](C)CO)C(=O)c2cc(NC(=O)NC3CCCCC3)ccc2O[C@@H](C)CCCCO[C@H]1CN(C)C(=O)c1ccccc1`, “inactive”.
The entry for `COc1ccc(CN2[C@H](CO)[C@@H]3c4ccccc4N(C(=O)C4CC4)C[C@@H]32)cc1` is “inactive”.
Under `CCC(=O)NCCc1nc2ccccc2n1Cc1ccccc1` stands “inactive”; under `CCCCCCN1Cc2ccccc2C1`, “inactive”.
In the case of `CCCCn1c(=O)c(-c2ccccc2)c(O)c2ccccc21`, the compound was called inactive.
As for `Cc1ccc(OCCCn2c(CO)nc3ccccc32)cc1`, the compound was called inactive.
Turning to `CCc1nc2ccccc2n(CCOCCOCCn2c(=O)c(CC)nc3ccccc32)c1=O`, the compound was called inactive.
Under `C=C(C)Cn1c(CCCNC(=O)C(C)(C)C)nc2ccccc21` stands “inactive”.
As to `CCN1CCCC1CNC(=O)c1c(O)c2c([nH]c1=O)CCCC2` (configuration not stated), the result was inactive.
Under `COCC(C)NS(=O)(=O)c1ccc(C)cc1` (configuration not stated) stands “inactive”; under `C[C@H]1CN([C@@H](C)CO)C(=O)Cc2cc(NC(=O)c3ccncc3)ccc2O[C@@H]1CN(C)C(=O)Nc1cccc2ccccc12`, “inactive”.
Under `C[C@H](CO)N1C[C@H](C)[C@@H](CN(C)S(=O)(=O)c2ccc(Cl)cc2)OCCCC[C@H](C)Oc2ccc(NS(C)(=O)=O)cc2C1=O` stands “inactive”; under `C[C@H](CO)N1C[C@H](C)[C@@H](CN(C)Cc2ccc(Cl)c(Cl)c2)Oc2ccc(NC(=O)Cc3ccccc3)cc2CC1=O`, “inactive”; under `C[C@H]1CN([C@@H](C)CO)C(=O)c2cc(C3=CCCCC3)cnc2O[C@H]1CN(C)C(=O)c1ccccn1`, “inactive”.
Under `Cc1cc(NC(=O)c2ccc(N3C(=O)CCC3=O)cc2)no1` stands “inactive”; under `COc1cc(C)ccc1OCCCOc1cc(C)ccc1Cl`, “inactive”; under `COc1ccc(Cl)cc1C(=O)n1nc(C)cc1C`, “inactive”.
Take `C[C@@H]1CN([C@@H](C)CO)C(=O)Cc2cc(NC(=O)CCC(F)(F)F)ccc2O[C@H]1CN(C)Cc1ccc(Oc2ccccc2)cc1`: the compound was classed as inactive.
Under `Cc1ccc(-c2nc3ccccc3[nH]2)cc1NC(=O)c1ccco1` stands “inactive”; under `CCc1c(C)sc(NC(=O)c2ccco2)c1C(=O)N1CCCCC1`, “inactive”; under `C[C@H](CO)N1C[C@H](C)[C@@H](CN(C)Cc2ccc(-c3ccccc3)cc2)Oc2ccc(NC(=O)Cc3cn(C)c4ccccc34)cc2CC1=O`, “inactive”.
With `C[C@@H]1CN([C@H](C)CO)C(=O)c2cccc(NS(=O)(=O)c3cccs3)c2O[C@@H]1CN(C)Cc1ccc(Oc2ccccc2)cc1`, the compound was called inactive.
Under `CC1Cc2ccccc2N1C(=O)C1CCN(S(=O)(=O)Cc2ccccc2)CC1` (configuration not stated) stands “inactive”; under `Cc1cc(C(=O)CSc2nnnn2-c2ccccc2)c(C)n1CCc1ccccc1`, “inactive”; under `CCOC(=O)c1ccc(-c2c(C(=O)OCC)oc3cc(O)c(CC)cc3c2=O)o1`, “inactive”.
The entry for `Cc1cccc(C(=O)N2CCC(n3nnc4cc(F)ccc43)CC2)c1` is “inactive”; for `COc1ccccc1NC(=O)CN1C(=O)CCS(=O)(=O)c2ccccc21` it is “inactive”; for `Cc1cccc(C)c1NC(=O)c1nc(S(=O)(=O)Cc2ccccc2)ncc1Cl` it is “inactive”.
The entry for `CCC(NS(=O)(=O)c1ccc(C)cc1)C(=O)Nc1ccc(NC(C)=O)cc1` (configuration not stated) is “inactive”.
For `CS(=O)(=O)c1ncc(Cl)c(C(=O)Nc2ccc(OC(F)F)cc2)n1`, the compound was classed as inactive.
Under `Cc1noc(C)c1NC(=O)Nc1ccc2c(c1)C(=O)N([C@H](C)CO)C[C@@H](C)[C@H](CN(C)C(=O)Nc1ccccc1)OCCCC[C@@H](C)O2` stands “inactive”; under `CN1C[C@@H]2[C@H](c3ccccc31)[C@H](CO)N2Cc1ccccc1`, “inactive”; under `Nc1nc(CSc2nnnn2-c2ccccc2)nc(N2CCCc3ccccc32)n1`, “inactive”.
The entry for `COC(=O)c1c(C)noc1-c1cc(C)on1` is “inactive”; for `C[C@@H]1CN([C@H](C)CO)C(=O)c2cc(NC(=O)Nc3ccc(F)cc3)ccc2O[C@@H](C)CCCCO[C@@H]1CN(C)S(=O)(=O)c1cccs1` it is “inactive”; for `COc1cccc(-c2cnc3c(c2)C(=O)N([C@H](C)CO)C[C@H](C)[C@H](CN(C)Cc2cccc(C)c2)O3)c1` it is “inactive”.
Under `C[C@@H]1CN([C@H](C)CO)C(=O)c2cc(NS(C)(=O)=O)ccc2O[C@@H](C)CCCCO[C@H]1CN(C)S(=O)(=O)c1ccc(Cl)cc1` stands “inactive”; under `COc1ccc(NC(=O)Nc2ccc3c(c2)C(=O)N([C@@H](C)CO)C[C@@H](C)[C@@H](CN(C)CC2CCCCC2)OCCCC[C@H](C)O3)cc1`, “inactive”.
Take `CCCCn1c(SCc2ccccn2)nc2c1c(=O)n(C)c(=O)n2C`: the outcome was inactive.
Under `CCOCCn1c(N2CCN(c3ccc(OC)cc3)CC2)nc2c1c(=O)[nH]c(=O)n2C` stands “inactive”; under `CCCCCn1c(N2CCC(C(N)=O)CC2)nc2c1c(=O)[nH]c(=O)n2C`, “inactive”; under `Cc1cccc(Cn2c(N3CCCCC3C)nc3c2c(=O)[nH]c(=O)n3C)c1` (configuration not stated), “inactive”.
Under `O=C(Nc1ccc2nn(-c3ccccc3)nc2c1)c1cccnc1` stands “inactive”.
Under `O=C(CSCc1ccc(Cl)cc1)N/N=C/c1ccccc1` stands “inactive”; under `C[C@@H]1CN([C@@H](C)CO)C(=O)Cc2cc(NC(=O)Nc3cccc4ccccc34)ccc2O[C@H]1CN(C)Cc1ccc(Oc2ccccc2)cc1`, “inactive”.
As for `O=C(Nc1ccccc1Cl)NC1(C(=O)N2CCCCC2)CCCCC1`, the compound was called inactive.
Under `Cc1ccc(-c2cc(N)n(-c3ccc(C)cc3)n2)cc1` stands “inactive”; under `C=CCn1c(=O)/c(=C\c2ccsc2)s/c1=C(/C#N)C(=O)NCCN1CCOCC1`, “inactive”; under `C[C@H]1CN([C@@H](C)CO)C(=O)c2cc(NS(=O)(=O)c3ccc(Cl)cc3)ccc2O[C@H]1CN(C)Cc1ccc(Oc2ccccc2)cc1`, “inactive”.
Under `Cc1ccc(S(=O)(=O)Nc2ccc3c(c2)C(=O)N([C@@H](C)CO)C[C@H](C)[C@H](CN(C)Cc2ccc(C(F)(F)F)cc2)O3)cc1` stands “inactive”; under `C[C@@H]1CN([C@H](C)CO)C(=O)c2cc(NS(=O)(=O)c3ccc(Cl)cc3)ccc2O[C@H]1CN(C)C(=O)Nc1cccc2ccccc12`, “inactive”; under `C[C@H]1CN([C@@H](C)CO)C(=O)c2cc(NC(=O)Nc3ccc(C(F)(F)F)cc3)ccc2O[C@@H]1CN(C)Cc1ccc(C(=O)Nc2ccccc2N)cc1`, “inactive”.
The entry for `Cc1ccc(S(=O)(=O)Nc2ccc3c(c2)C(=O)N([C@@H](C)CO)C[C@H](C)[C@H](CN(C)Cc2ccc(C(=O)Nc4ccccc4N)cc2)O3)cc1` is “inactive”; for `C[C@@H]1CCCCO[C@H](CN(C)C(=O)Nc2cccc3ccccc23)[C@H](C)CN([C@H](C)CO)C(=O)c2cc(NS(=O)(=O)c3ccc(Cl)cc3)ccc2O1` it is “inactive”.

(Values after PubChem BioAssay AID624405 (Broad Institute, 2012).)
